Experimental data as given in the supplement of paper PMC8728848.
Only a selection was taken, and the strongest signals are over-represented in it overall.

Columns and labels:
Test in all cases: glycan array binding signal (z-score within array); higher = stronger binding
Details in all cases: glycan notation: IUPAC condensed, linker removed
Fuc(a1-2)Gal = target: Fuc(a1-2)Gal
Method in brief: (§1)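 Glycan array data were curated from 3228 arrays in the Consortium for Functional Glycomics database and kept only where the protein sequence was available. Glycan names were converted to IUPAC-condensed notation, and columns mapping to the same glycan were averaged. The binding signal is a within-array Z-score, averaged across arrays of the same protein sequence at different concentrations or buffers and across linkers. Negative Z-scores can be read as non-binding.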

[1] = target: Fuc(a1-2)Gal(b1-3)GalNAc(b1-4)[Neu5Ac(a2-3)]Gal(b1-4)Glc
Method in brief: as §1

[2] = target: Fuc(a1-2)Gal(b1-4)[Fuc(a1-3)]GlcNAc(b1-2)Man(a1-3)[Fuc(a1-2)Gal(b1-4)[Fuc(a1-3)]GlcNAc(b1-2)Man(a1-6)]Man(b1-4)GlcNAc(b1-4)[Fuc(a1-6)]GlcNAc
Method in brief: as §1

[3] = target: Fuc(a1-2)Gal6S(b1-3)GlcNAc6S
Method in brief: as §1

[4] = target: Fuc(a1-2)Gal6S(b1-4)Glc6S
Method in brief: as §1

[5] = target: Fuc(a1-2)[GalNAc(a1-3)]Gal(b1-4)GlcNAc(b1-2)Man
Method in brief: as §1

[6] = target: Fuc(a1-2)[GalNAc(a1-3)]Gal(b1-4)GlcNAc(b1-6)GalNAc
Method in brief: as §1

[7] = target: Fuc(a1-3)[Gal(b1-4)]Glc6S
Method in brief: as §1

[8] = target: Fuc(a1-3)[Gal3S(b1-4)]Glc
Method in brief: as §1

[9] = target: Gal(a1-3)Gal(b1-3)GlcNAc(b1-3)GalNAc
Method in brief: as §1

[10] = target: Gal(a1-3)[Gal(a1-4)]Gal(b1-4)GlcNAc
Method in brief: as §1

[11] = target: Gal(a1-4)Gal(b1-4)GlcNAc(b1-2)Man(a1-3)[Gal(a1-4)Gal(b1-4)GlcNAc(b1-2)Man(a1-6)]Man(b1-4)GlcNAc(b1-4)GlcNAc
Method in brief: as §1

[12] = target: Gal(a1-4)Gal(b1-4)GlcNAc(b1-3)Gal(b1-4)Glc
Method in brief: as §1

[13] = target: Gal(b1-3)GlcNAc(b1-3)Gal(b1-4)GlcNAc(b1-2)[Gal(b1-3)GlcNAc(b1-3)Gal(b1-4)GlcNAc(b1-6)]Man(a1-6)[Gal(b1-3)GlcNAc(b1-3)Gal(b1-4)GlcNAc(b1-2)Man(a1-3)]Man(b1-4)GlcNAc(b1-4)[Fuc(a1-6)]GlcNAc
Method in brief: as §1

[14] = target: Gal(b1-3)GlcNAc(b1-3)Gal(b1-4)GlcNAc(b1-3)Gal(b1-4)GlcNAc(b1-2)[Gal(b1-3)GlcNAc(b1-3)Gal(b1-4)GlcNAc(b1-3)Gal(b1-4)GlcNAc(b1-6)]Man(a1-6)[Gal(b1-3)GlcNAc(b1-3)Gal(b1-4)GlcNAc(b1-3)Gal(b1-4)GlcNAc(b1-2)Man(a1-3)]Man(b1-4)GlcNAc(b1-4)[Fuc(a1-6)]GlcNAc
Method in brief: as §1

[15] = target: Gal(b1-3)GlcNAc(b1-6)Gal(b1-4)GlcNAc
Method in brief: as §1

[16] = target: Gal(b1-3)[Fuc(a1-4)]GlcNAc
Method in brief: as §1

[17] = target: Gal(b1-4)GlcNAc(b1-2)Man(a1-3)[Gal(b1-4)GlcNAc(b1-2)Man(a1-6)][Gal(b1-4)GlcNAc(b1-4)]Man(b1-4)GlcNAc(b1-4)[Fuc(a1-6)]GlcNAc
Method in brief: as §1

[18] = target: Gal(b1-4)GlcNAc(b1-2)Man(a1-3)[Gal(b1-4)GlcNAc(b1-2)Man(a1-6)][GlcNAc(b1-4)]Man(b1-4)GlcNAc(b1-4)[Fuc(a1-6)]GlcNAc
Method in brief: as §1

[19] = target: Gal(b1-4)GlcNAc(b1-2)Man(a1-6)[Man(a1-3)]Man(b1-4)GlcNAc(b1-4)GlcNAc
Method in brief: as §1

[20] = target: Gal(b1-4)GlcNAc(b1-2)[Gal(b1-4)GlcNAc(b1-4)]Man(a1-3)[GlcNAc(b1-4)][Gal(b1-4)GlcNAc(b1-2)Man(a1-6)]Man(b1-4)GlcNAc(b1-4)GlcNAc
Method in brief: as §1

[21] = target: Gal(b1-4)GlcNAc(b1-3)Gal(b1-4)GlcNAc(b1-3)Gal(b1-4)GlcNAc(b1-3)Gal(b1-4)GlcNAc(b1-2)Man(a1-3)[Gal(b1-4)GlcNAc(b1-3)Gal(b1-4)GlcNAc(b1-3)Gal(b1-4)GlcNAc(b1-3)Gal(b1-4)GlcNAc(b1-2)Man(a1-6)]Man(b1-4)GlcNAc(b1-4)GlcNAc
Method in brief: as §1

[22] = target: Gal(b1-4)GlcNAc(b1-3)Gal(b1-4)GlcNAc(b1-3)Gal(b1-4)GlcNAc(b1-3)Gal(b1-4)GlcNAc(b1-2)Man(a1-3)[Gal(b1-4)GlcNAc(b1-3)Gal(b1-4)GlcNAc(b1-3)Gal(b1-4)GlcNAc(b1-3)Gal(b1-4)GlcNAc(b1-2)Man(a1-6)]Man(b1-4)GlcNAc(b1-4)[Fuc(a1-6)]GlcNAc
Method in brief: as §1

[23] = target: Gal(b1-4)GlcNAc(b1-3)[Fuc(a1-3)GlcNAc(b1-6)]Gal(b1-4)Glc
Method in brief: as §1

[24] = target: Gal3S(b1-3)[Fuc(a1-4)]GlcNAc
Method in brief: as §1

Gal3S(b1-4)GlcNAc = target: Gal3S(b1-4)GlcNAc
Method in brief: as §1

[25] = target: Gal3S(b1-4)[Fuc(a1-3)]GlcNAc
Method in brief: as §1

Gal6S(b1-4)GlcNAc = target: Gal6S(b1-4)GlcNAc
Method in brief: as §1

B1: PX14343F-bfa-562-20-562 (Bacteroides fragilis) (protein)
chain: CDDFLDSFPQDTVTNENFWKSKEDADKVLVDIYASLLPKDAIFFDEAMSDNAYLVWDWWGGAQQVANGSYTTSGEIPTNRWNGSYEVIRKCWFLLEGIEKIEDISEQDKNKIIGETYFMLAYNYYVLTSYFGDVPLVTKTLAIPESKQLVRTPKAEVVDYAINKLKEAAVMLEGLSQEKGRVTADACRFLIARMYLYNGDYSNVLETVKLLEGKYQLYREGDTPYEDLFSGVAENSCEVILSVVCDKRVGEIYTSHGGNGIMLLKGITGEDPYRGVTPSGSLVDAYPMADGRLIHEAGSSYDPKKPYEGRDPRFYQSIVYPTGQIKYLDVETGTVKERLYDPEDPTTVPEHQYNYSQPSATGYMWNKYIDYSVYAMNSVWDCTNDIIVFRYADVLLMKAEALLQTKGESAKEEVCNLIDQLRDRCSCGRVHRENYNSKDELMELLKNERRIELANEGLRYMDLIRWKDAEKNTIVTGVGLTGQMYGAYMRKDGVGKDDKTVDVDNTPRRYIETRYFNASKGYLFPIPQKERDLNPNLTQNPNW
- glycan array binding signal (z-score) (Fuc(a1-2)Gal): -0.039
- glycan array binding signal (z-score) [1]: 0.115
- glycan array binding signal (z-score) [2]: -0.43
- glycan array binding signal (z-score) [3]: 1.48
- glycan array binding signal (z-score) [4]: 0.012
- glycan array binding signal (z-score) [5]: 0.033
- glycan array binding signal (z-score) [6]: -0.301
- glycan array binding signal (z-score) [7]: -0.078
- glycan array binding signal (z-score) [8]: -0.368
- glycan array binding signal (z-score) [9]: -0.716
- glycan array binding signal (z-score) [10]: 3.69
- glycan array binding signal (z-score) [11]: 1.42
- glycan array binding signal (z-score) [12]: -0.481
- glycan array binding signal (z-score) [13]: 1.83
- glycan array binding signal (z-score) [14]: 1.38
- glycan array binding signal (z-score) [15]: -0.369
- glycan array binding signal (z-score) [16]: -0.027
- glycan array binding signal (z-score) [17]: -0.394
- glycan array binding signal (z-score) [18]: -0.937
- glycan array binding signal (z-score) [19]: 0.332
- glycan array binding signal (z-score) [20]: 0.08
- glycan array binding signal (z-score) [21]: 0.79
- glycan array binding signal (z-score) [22]: -0.007
- glycan array binding signal (z-score) [23]: 1.78
- glycan array binding signal (z-score) [24]: -0.53
- glycan array binding signal (z-score) (Gal3S(b1-4)GlcNAc): 0.086
- glycan array binding signal (z-score) [25]: 0.472
- glycan array binding signal (z-score) (Gal6S(b1-4)GlcNAc): 0.658
